According to PubChem BioAssay (NCATS):
Records with an inconclusive call do not appear. Active and inactive are the calls of the source. Unless noted, the call rests on the fitted dose curve.

Tests used:
[1] = biological target: Estrogen receptor (Homo sapiens) (UniProt P03372); assay: qHTS assay for small molecule antagonists of estrogen receptor alpha signaling (AID 588513; active means well fitted curve in the direction sought with a large enough effect in the signal ratio, with a control signal flat, not every such curve was filed as active; the % refers to the signal ratio; further: on the % scale 0 is the no-effect control and ±100 the full control effect)
Estrogen receptor (Homo sapiens), sequence (P03372 whole entry, looked up): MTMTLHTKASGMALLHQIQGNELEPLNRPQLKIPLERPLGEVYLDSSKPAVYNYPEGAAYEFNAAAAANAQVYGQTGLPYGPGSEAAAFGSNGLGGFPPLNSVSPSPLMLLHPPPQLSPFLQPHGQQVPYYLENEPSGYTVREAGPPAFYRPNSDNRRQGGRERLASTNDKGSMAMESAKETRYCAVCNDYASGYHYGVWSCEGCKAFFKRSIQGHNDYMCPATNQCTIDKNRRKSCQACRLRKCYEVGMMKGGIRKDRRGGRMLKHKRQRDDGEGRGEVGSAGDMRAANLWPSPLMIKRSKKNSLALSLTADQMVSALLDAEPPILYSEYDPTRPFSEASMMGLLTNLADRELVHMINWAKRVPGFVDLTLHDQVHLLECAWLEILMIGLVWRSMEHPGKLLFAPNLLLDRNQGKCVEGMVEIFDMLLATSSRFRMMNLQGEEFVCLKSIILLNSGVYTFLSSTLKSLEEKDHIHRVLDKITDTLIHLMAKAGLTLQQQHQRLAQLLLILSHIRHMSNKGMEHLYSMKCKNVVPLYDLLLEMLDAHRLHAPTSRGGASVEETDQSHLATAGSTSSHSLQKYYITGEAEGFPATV
Outline: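 Antagonist-mode qHTS in ER-alpha-UAS-bla HEK 293 cells: compound titration, 0.5nM estradiol for 18 h, CCF4 fluorescence, Hill-derived IC50.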

[2] = biological target: Estrogen receptor (Homo sapiens) (UniProt P03372); assay: qHTS assay for small molecule agonists of estrogen receptor alpha signaling (AID 588514);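 further: 0% = vehicle only and 100% = reference agonist; nearly all actives have a fitted effect of over 70% in size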
Outline: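 Read-out: CCF4 fluorescence from a beta-lactamase reporter in ER-alpha-UAS-bla HEK 293 cells after 18 hrs of compound exposure at 37 C. Normalized to 20 nM 17-beta-estradiol (100%) and DMSO (0%).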

[3] = qHTS assay for small molecule antagonists of peroxisome proliferator-activated receptor delta signaling (AID 588535); details: HEK293T PPARd-UAS-bla, beta-lactamase FRET ratio, 18 h; 460 nm channel;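 further: cells co-treated with a PPAR-delta agonist as stimulator during compound exposure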
Outline: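 Beta-lactamase reporter read-out (405 nm excitation, 460/530 nm emission) after CCF4 loading for 2 hrs at RT. HEK293T PPAR-delta-UAS-bla cells, 2% charcoal/dextran FBS, compounds for 18 hrs at 37 C. Hill fit gave IC50 and efficacy.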

[4] = biological target: Vitamin D3 receptor (Homo sapiens) (UniProt P11473); assay: qHTS assay for small molecule antagonists of vitamin D receptor signaling (AID 588541);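 further: receptor activated by calcitriol during compound treatment; series mostly up to about 77 µM; on the % scale 0 is the no-effect control and ±100 the full control effect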
Vitamin D3 receptor (Homo sapiens), sequence (P11473 whole entry, looked up): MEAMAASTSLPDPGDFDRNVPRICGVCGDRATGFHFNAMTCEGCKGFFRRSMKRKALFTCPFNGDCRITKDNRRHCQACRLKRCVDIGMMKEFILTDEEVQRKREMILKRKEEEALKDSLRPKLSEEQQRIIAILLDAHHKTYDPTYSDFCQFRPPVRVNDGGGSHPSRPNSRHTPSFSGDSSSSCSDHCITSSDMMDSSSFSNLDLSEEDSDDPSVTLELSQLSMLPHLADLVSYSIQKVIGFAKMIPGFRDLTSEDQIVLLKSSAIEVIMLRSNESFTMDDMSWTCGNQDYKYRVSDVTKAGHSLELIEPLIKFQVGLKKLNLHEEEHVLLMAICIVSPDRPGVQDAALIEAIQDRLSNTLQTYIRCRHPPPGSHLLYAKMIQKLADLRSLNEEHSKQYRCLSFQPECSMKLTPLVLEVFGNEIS
Outline: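 VDR-UAS-bla HEK293T cells in 2% charcoal-stripped FBS were stimulated with 1-alpha,25-dihydroxyvitamin D3 (3 nM final) plus compound for 16 h at 37 C. The beta-lactamase CCF4 readout was normalized to 50 nM agonist and DMSO, and Hill fits gave IC50.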

[5] = qHTS assay for small molecule agonists of retinoid X receptor alpha signaling (AID 588544); details: HEK293T RXRa-UAS-bla, beta-lactamase reporter, 18 h; 530 nm emission;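 on activation: 0% = DMSO basal wells and 100% = reference agonist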
[6] = biological target: Retinoic acid receptor RXR-alpha (Homo sapiens) (UniProt P19793); assay: as above
Retinoic acid receptor RXR-alpha (Homo sapiens), sequence (P19793 whole entry, looked up): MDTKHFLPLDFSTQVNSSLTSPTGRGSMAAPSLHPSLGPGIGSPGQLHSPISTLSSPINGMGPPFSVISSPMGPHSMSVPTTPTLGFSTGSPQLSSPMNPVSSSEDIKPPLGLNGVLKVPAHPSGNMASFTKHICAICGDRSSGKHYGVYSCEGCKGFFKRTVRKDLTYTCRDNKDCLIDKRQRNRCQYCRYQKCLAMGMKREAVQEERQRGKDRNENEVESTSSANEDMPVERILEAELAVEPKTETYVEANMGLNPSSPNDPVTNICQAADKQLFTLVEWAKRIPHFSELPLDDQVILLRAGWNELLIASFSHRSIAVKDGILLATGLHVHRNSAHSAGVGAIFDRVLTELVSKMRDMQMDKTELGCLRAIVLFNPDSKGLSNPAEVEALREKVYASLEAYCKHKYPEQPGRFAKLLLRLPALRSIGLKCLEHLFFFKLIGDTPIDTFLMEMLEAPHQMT

[7] = biological target: Thyroid hormone receptor beta (Homo sapiens) (UniProt P10828); assay: qHTS assay for small molecule agonists of thyroid hormone receptor beta signaling (AID 588545)
Thyroid hormone receptor beta (Homo sapiens), sequence (P10828 whole entry, looked up): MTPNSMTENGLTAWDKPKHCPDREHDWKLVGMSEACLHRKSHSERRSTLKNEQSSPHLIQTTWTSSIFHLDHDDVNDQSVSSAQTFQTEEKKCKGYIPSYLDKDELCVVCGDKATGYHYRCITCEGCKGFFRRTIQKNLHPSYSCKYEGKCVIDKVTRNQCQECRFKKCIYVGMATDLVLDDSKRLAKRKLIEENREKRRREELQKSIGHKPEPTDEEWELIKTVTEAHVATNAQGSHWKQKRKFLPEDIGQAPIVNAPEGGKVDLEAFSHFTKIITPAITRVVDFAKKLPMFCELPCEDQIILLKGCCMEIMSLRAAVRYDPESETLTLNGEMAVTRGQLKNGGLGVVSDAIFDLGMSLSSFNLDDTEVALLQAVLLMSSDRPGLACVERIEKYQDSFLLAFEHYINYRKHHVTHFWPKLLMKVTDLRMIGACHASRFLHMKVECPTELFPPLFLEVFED
Outline: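 Cells (2500/well) were seeded, incubated 4 hrs at 37 C, dosed with a compound series, incubated 18 hrs, loaded with CCF4 dye for 2 hrs at RT, then read for fluorescence. Data were scaled between DMSO (0%) and 10 nM T3 (100%).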

[8] = qHTS assay for small molecule antagonists of retinoid X receptor alpha signaling (AID 588546; active means well fitted inhibition curve with a large enough effect in the signal ratio, with a control signal flat, not every such curve was filed as active; the % refers to the signal ratio;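 further: cells stimulated with 9-cis-retinoic acid as agonist; on the % scale 0 is the no-effect control and ±100 the full control effect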); details: HEK293T RXRa-UAS-bla, beta-lactamase ratio, antagonist mode; measured here: W530 green channel, cytotoxicity proxy
Outline: (§1)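 Beta-lactamase reporter inhibition, read as CCF4 fluorescence ratio (ex 405, em 460/530 nm) after 2 h at RT. HEK293T UAS-bla cells, 2500/well, were stimulated with 9-cis-RA at 500 or 100 nM final alongside test compound for 18 h at 37 C.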

[9] = biological target: Retinoic acid receptor RXR-alpha (Homo sapiens) (UniProt P19793); assay: as above; details: HEK293T RXRa-UAS-bla, beta-lactamase ratio, antagonist mode
Outline: as §1

[10] = qHTS assay for small molecule agonists of the antioxidant response element (ARE) signaling pathway measured by Nrf2-dependant transcriptional activity (AID 720636; active means well fitted curve in the direction sought with a large enough effect in the repeat runs; an effect the other way counts as inactive or inconclusive;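 further: HepG2 cells with an ARE-driven luciferase reporter; % of control where 0% means no effect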)
Outline: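 ONE-Glo luminescence, read 30 min after reagent addition at room temperature, reflected ARE reporter activity in HepG2 cells that had been incubated with compound for 16 hr at 37 C in 1% dialyzed FBS.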

[11] = qHTS assay for small molecule agonists of the antioxidant response element (ARE) signaling pathway measured by Nrf2-dependant transcriptional activity - cell viability counter screen (AID 720653; active means well fitted curve in the direction sought with a large enough effect in the repeat runs; an effect the other way counts as inactive or inconclusive; further: potency means the concentration at half of the fitted maximal effect); details: ARE-bla HepG2 viability, CellTiter-Glo ATP luminescence, 16 h; max response: stronger effect = lower value
Outline: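 ARE-bla HepG2 cells treated with compounds for 16 h at 37C; this counter screen measures viability as intracellular ATP by CellTiter-Glo luminescence after 30 min at room temperature.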

[12] = qHTS assay for cell viability of the p53RE-bla HCT-116 cell line (AID 743292; active means well fitted curve in the direction sought with a large enough effect; an effect the other way counts as inactive or inconclusive; further: nearly all actives have a fitted effect of over 55% in size; further: potency means the concentration at half of the fitted maximal effect)
Outline: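 After plating at 4,000 cells per well and a 5 h rest at 37 C, HCT-116 cells carrying p53RE-bla received test chemicals in DMSO. Sixteen hours later at 37 C, CellTiter-Glo was added and luminescence recorded following 30 min at room temperature.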

[13] = biological target: Nuclear receptor subfamily 1 group I member 2 (Rattus norvegicus) (UniProt Q9R1A7); assay: qHTS assay for small molecule activators of the rat pregnane X receptor (rPXR) signaling pathway (AID 651751; call rule not given here; further: 0% is about no effect); details: rPXR reporter cells, luciferase (One-Glo), 24 h
Nuclear receptor subfamily 1 group I member 2 (Rattus norvegicus), sequence (Q9R1A7 whole entry, looked up): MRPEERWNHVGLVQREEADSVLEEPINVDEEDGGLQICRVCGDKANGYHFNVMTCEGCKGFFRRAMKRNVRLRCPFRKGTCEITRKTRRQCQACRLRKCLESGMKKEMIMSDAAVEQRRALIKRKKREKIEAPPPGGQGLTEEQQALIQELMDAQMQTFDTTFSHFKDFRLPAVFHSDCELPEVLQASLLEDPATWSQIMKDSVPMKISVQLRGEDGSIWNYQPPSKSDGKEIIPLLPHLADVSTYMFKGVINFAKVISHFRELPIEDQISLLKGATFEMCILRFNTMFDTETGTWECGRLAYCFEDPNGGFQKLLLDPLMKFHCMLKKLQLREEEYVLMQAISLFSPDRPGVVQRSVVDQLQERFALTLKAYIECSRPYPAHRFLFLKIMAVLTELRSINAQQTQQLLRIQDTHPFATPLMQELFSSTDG

[14] = qHTS assay for small molecule activators of the human pregnane X receptor (PXR) signaling pathway (AID 720659; call rule not given here; further: 0% is about no effect)
[15] = biological target: Vitamin D3 receptor (Homo sapiens) (UniProt P11473); assay: qHTS assay for small molecule agonists of vitamin D receptor signaling (AID 588543);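 further: 0% = DMSO basal and 100% = reference agonist control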
Outline: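 Measured: β-lactamase reporter activity (CCF4, 405 nm excitation, 460/530 nm emission) in HEK293T VDR-UAS-bla cells after 16 h compound exposure at 37 °C. Normalization against 50 nM 1α,25-dihydroxyvitamin D3 and DMSO; Hill-fit EC50.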

[16] = biological target: Thyroid hormone receptor beta (Homo sapiens) (UniProt P10828); assay: qHTS assay for small molecule antagonists of thyroid hormone receptor beta signaling (AID 588547; active means well fitted inhibition curve with a large enough effect in the signal ratio, with a control signal flat, not every such curve was filed as active; the % refers to the signal ratio;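 further: cells stimulated with 0.4 nM T3 agonist during compound exposure; series mostly up to about 77 µM; on the % scale 0 is the no-effect control and ±100 the full control effect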); details: TR-UAS-bla HEK293, beta-lactamase ratio, antagonist mode, 18 h
Outline: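 TR-UAS-bla GripTite HEK293 cells in 2% charcoal/dextran FBS medium; compounds 0.59 nM to 92 uM with T3 at 0.4nM final, 18 h at 37 C. Beta-lactamase read by CCF4 fluorescence (460/530 nm); Hill fits gave IC50 and efficacy.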

[17] = qHTS assay for small molecule activators of the nuclear factor-kappa B (NF-kB) signaling pathway (AID 651749; active means well fitted activation curve with a large enough effect in the signal ratio; the % refers to the signal ratio; further: series mostly up to about 77 µM; % of control where 0% means no effect); details: NF-kB-bla ME-180 cells, beta-lactamase FRET ratio, 16 h; activation: stronger effect = higher value
Outline: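 NF-kB-bla ME-180 cells, 2,000/well; 23 nL compound or DMSO pinned; 16 hr, 37C/5% CO2; beta-lactamase FRET read-out.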

[18] = qHTS assay for environmental chemicals that activate the Aryl hydrocarbon Receptor (AhR) signaling pathway (AID 651777; active means well fitted curve in the direction sought with a large enough effect; an effect the other way counts as inactive or inconclusive; further: nearly all actives have a fitted effect of over 15% in size; further: potency means the concentration at half of the fitted maximal effect; on activation: % of control where 0% means no effect); details: 1A2-DRE human hepatoma cells, luciferase, 24 h; activation: stronger effect = higher value
Outline: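 Following a 24 hr incubation with test chemicals at 37 C and 5% CO2, 1A2-DRE human hepatoma cells received One-Glo reagent; after 30 min at room temperature, luciferase output reflected CYP1A2 induction via AhR.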

[19] = biological target: Peroxisome proliferator-activated receptor alpha (Homo sapiens) (UniProt Q07869); assay: qHTS assay for small molecule agonists of the peroxisome proliferator-activated receptor alpha (PPARalpha) signaling pathway (AID 651778; active means well fitted curve in the direction sought with a large enough effect; an effect the other way counts as inactive or inconclusive; further: % of control where 0% means no effect); details: PathHunter PPARalpha complementation, chemiluminescence, 6 h; max response: stronger effect = higher value
Peroxisome proliferator-activated receptor alpha (Homo sapiens), sequence (Q07869 whole entry, looked up, the tested form may be a part): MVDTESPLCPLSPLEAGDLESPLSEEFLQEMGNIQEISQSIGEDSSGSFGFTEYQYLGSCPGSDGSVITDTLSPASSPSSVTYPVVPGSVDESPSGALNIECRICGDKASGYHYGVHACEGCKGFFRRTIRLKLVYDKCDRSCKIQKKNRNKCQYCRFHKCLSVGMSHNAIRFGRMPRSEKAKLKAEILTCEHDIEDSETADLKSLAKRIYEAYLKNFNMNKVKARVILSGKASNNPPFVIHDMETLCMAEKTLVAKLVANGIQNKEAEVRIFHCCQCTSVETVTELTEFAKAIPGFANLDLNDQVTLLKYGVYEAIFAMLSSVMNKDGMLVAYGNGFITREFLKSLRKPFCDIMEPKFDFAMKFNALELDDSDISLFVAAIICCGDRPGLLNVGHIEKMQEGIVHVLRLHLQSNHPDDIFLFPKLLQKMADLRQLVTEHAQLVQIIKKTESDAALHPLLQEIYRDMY
Outline: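 Enzyme-fragment complementation assay in which ligand-bound PPARalpha translocates and forms an active enzyme that generates chemiluminescence. Cells were plated overnight, exposed to compound for 6 hr at 37 C, and then given detection reagent for 60 min at room temperature.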

[20] = qHTS assay for cell viability of HEK293 cells (AID 743288; active means well fitted curve in the direction sought with a large enough effect; an effect the other way counts as inactive or inconclusive; further: on the % scale 0 is the no-effect control and ±100 the full control effect; nearly all actives have a fitted effect of over 50% in size); details: ATP luminescence (CellTiter-Glo), 18 h; max response: stronger effect = lower value
Outline: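 HEK293, 18 h, 37 C, ATP luminescence. Cells at 2,000/well were allowed at least 5 h to settle before dosing; CellTiter-Glo developed 30 min at RT.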

N[C@@H]1[C@@H](O)[C@H](O)[C@@H](CO)O[C@H]1O
-16.6%: max response [8]
-2.29%: max response [5]
inactive: Potency [1] | Potency [2] | Potency [4] | Potency [6] | Potency [7] | max response [9] 6.05% | Potency [10] | max response [11] -11.9% | Potency [12] | max response [13] -3.38% | outcome [14]
8.04%: max response [3]

Cn1c(=O)[nH]c(=O)n(C2CCC(O)CC2)c1=O (stereo not drawn)
-1.18%: max response [5]
inactive: Potency [1] | Potency [2] | Potency [4] | outcome [15] | Potency [6] | Potency [7] | max response [9] -0.444% | activity change % (negative = inhibition) [16] 3.03% | activation [17] -0.274% | activation [18] 1.88% | max response [19] -2.74% | Potency [10] | max response [11] 7.46% | max response [20] -0.781% | Potency [12] | max response [13] -2.03% | outcome [14]
-1.59%: max response [8]
54.4%: max response [3]

Nc1c(N=Nc2ccc(S(=O)(=O)CCOS(=O)(=O)O)cc2)c(S(=O)(=O)O)cc2cc(S(=O)(=O)O)c(N=Nc3ccc(S(=O)(=O)CCOS(=O)(=O)O)cc3)c(O)c12
-15.1%: max response [3]
-7.65%: max response [5]
inactive: Potency [1] | Potency [2] | Potency [4] | outcome [15] | Potency [6] | Potency [7] | max response [9] -5.5% | activity change % (negative = inhibition) [16] -6.2% | activation [17] 1.61% | activation [18] -7.65% | Potency [10] | max response [13] -11.2% | outcome [14]
active: Potency [11] 35.5 µM | Potency [12] 25.1 µM
-13.3%: max response [8]

Cc1ccc(N=Nc2c(O)ccc3ccccc23)c(C)c1
inactive: Potency [1] | Potency [2] | Potency [4] | outcome [15] | Potency [7] | max response [9] -32% | activity change % (negative = inhibition) [16] 9.11% | activation [17] 6% | max response [19] 0.784% | max response [11] -17.4% | max response [20] -21.3% | Potency [12] | max response [13] 13.1%
-15.2%: max response [8]
active: Potency [18] 31.6 µM
9.29%: max response [3]

CCc1cccc(C)c1N(C(=O)CS(=O)(=O)O)[C@@H](C)COC
-8.42%: max response [5]
inactive: Potency [1] | Potency [2] | Potency [4] | outcome [15] | Potency [6] | Potency [7] | max response [9] -22.6% | activity change % (negative = inhibition) [16] -18.4% | activation [17] -2.32% | activation [18] -0.669% | max response [19] -2.29% | Potency [10] | max response [11] -5.93% | max response [20] -5.4% | Potency [12] | max response [13] -5.94% | outcome [14]
9.75%: max response [8]
24.1%: max response [3]

C=C(C)C(=O)OCCCCCCCCCCCCCCCC
-3.04%: max response [8]
inactive: Potency [1] | Potency [2] | Potency [4] | outcome [15] | Potency [6] | max response [9] -1.04% | activity change % (negative = inhibition) [16] -5.63% | activation [17] -3.24% | activation [18] 0.0765% | max response [19] -2.7% | Potency [10] | max response [11] 0.407% | max response [20] -1.34% | Potency [12] | max response [13] 2.75% | outcome [14]
-9.92%: max response [3]
-13%: max response [5]

CCCCCCCOC(=O)c1ccccc1C(=O)OCCCCCCC
-7.26%: max response [3]
-2.68%: max response [5]
inactive: Potency [1] | Potency [2] | Potency [4] | outcome [15] | Potency [6] | Potency [7] | max response [9] 5.05% | activation [17] -1.95% | activation [18] -0.336% | max response [19] 0.0123% | Potency [10] | max response [11] 6.19% | max response [20] -8.86% | Potency [12] | max response [13] -1.98% | outcome [14]
-8.81%: max response [8]

NCCCCCCCCCCCC(=O)O
-5.4%: max response [5]
inactive: Potency [1] | Potency [2] | Potency [4] | outcome [15] | Potency [6] | max response [9] 2.61% | activity change % (negative = inhibition) [16] 11.2% | activation [17] -0.832% | activation [18] -1.28% | max response [19] -1.44% | Potency [10] | max response [11] 4.58% | max response [20] 6.09% | Potency [12] | max response [13] -0.534% | outcome [14]
20.5%: max response [3]
-12%: max response [8]

O=C1CCCC/C=C/CCCCCCCCCO1
-14.2%: max response [5]
-0.124%: max response [3]
inactive: Potency [1] | Potency [2] | Potency [4] | Potency [6] | Potency [7] | max response [9] 5.91% | activity change % (negative = inhibition) [16] -13.1% | activation [17] -0.561% | activation [18] -0.496% | max response [19] 11.1% | max response [11] 0.0367% | max response [20] 4.39% | Potency [12] | max response [13] -0.578% | outcome [14]
-16.9%: max response [8]

CNc1nc(=O)n(C2CCC(O)CC2)c(=O)n1C (stereo not drawn)
-9.94%: max response [5]
inactive: Potency [1] | Potency [2] | Potency [4] | Potency [6] | Potency [7] | max response [9] 4.66% | activity change % (negative = inhibition) [16] -13.9% | activation [17] -0.329% | activation [18] -1.26% | max response [19] -1.33% | max response [11] -6.82% | max response [20] -1.62% | Potency [12] | max response [13] -0.414% | outcome [14]
-9.65%: max response [8]
29.9%: max response [3]

CC1(C)[C@@H](C=C(Cl)Cl)[C@@H]1C(=O)OCc1cccc(Oc2ccccc2)c1
-10.2%: max response [8]
-21.4%: max response [3]
inactive: Potency [1] | Potency [2] | Potency [4] | max response [9] -8.61% | activity change % (negative = inhibition) [16] 5.01% | activation [18] -0.62% | max response [19] -0.645% | max response [11] -5.58% | max response [20] -11.2% | Potency [12]

CCCCCCCCCCCCCCCCCC(N)=O
inactive: Potency [1] | Potency [2] | outcome [15] | Potency [7] | activity change % (negative = inhibition) [16] -14.9% | activation [17] -1.76% | activation [18] -1.31% | max response [19] -0.969% | Potency [10] | max response [11] 5.14% | max response [20] -6.14% | Potency [12] | max response [13] 4.74% | outcome [14]
51.4%: max response [3]
